Test results taken from PubChem BioAssay (Tox21).
Inconclusive results are not listed. A call without a number means that no potency is given here. Active and inactive are the calls of the source. The call rests on the fitted dose curve; in most records, active means well fitted cell-killing curve with a large enough effect in the repeat runs (not every such curve was filed as active); inconclusive means weak or mixed curves, or effect the other way; inactive means no such curve, though single readings can be large or run the other way.

Test: qHTS assay to identify small molecule antagonists of the estrogen related receptor signaling pathway with the pleiotropic PPARgamma coactivator (PGC) from Tox21 10K library - cell viability counter screen (AID 1224840); further: nearly all actives have a fitted effect of over 40% in size
Conditions: PGC/ERR reporter cells viability, CellTiter-Fluor, 17.5 h; series mostly up to 92.4 µM
Description: National Center for Advancing Translational Sciences [NCATS]
NIH Chemical Genomics Center [NCGC]
U.S. Environmental Protection Agency [EPA]
National Institutes of Environmental Health Sciences [NIEHS]
National Toxicology Program [NTP]
U.S. Food and Drug Administration [FDA]
Estrogen related receptors (ERRs), the first orphan nuclear receptors discovered, play an important role in the control of cellular energy metabolism. ERRs are required for high-energy production in response to the environmental challenges. The pleiotropic PPARgamma coactivator (PGC) is a major partner of ERR and a key regulator in energy homeostasis. Together they have been implicated in the etiology of metabolic disorders such as Type 2 diabetes and metabolic syndrome. ERR-alpha was also identified as an adverse marker for breast cancer progression; ERR-alpha-positive tumors have a poor prognosis. To screen and to identify environmental compounds that perturb the ERR and PGC/ERR signaling pathways could provide valuable information for potential therapeutic or preventive measures in the treatment of metabolic disease. To differentiate true PGC/ERR antagonists or agonist from cytotoxic substances, the assay is multiplexed with cell viability assay.
Tox21 Assay Protocol Summary:
The PGC/ERR cells were dispensed at 2,000 cells/5 ul/well in 1536-well white plates using a Multidrop dispenser. After the assay plates were incubated at a 37 C/5% CO2 incubator for 6 hours, 23 nL of compounds dissolved in DMSO, positive and negative controls or DMSO only was transferred to the assay plate by a pin tool. The plates were incubated at 37 C for 17.5 hours. 1 ul/well of CellTiter-Fluor reagent was added into the assay plates using a Flying Reagent Dispenser. After 30-minute incubation at 37 C/5% CO2, the fluorescence intensity in the plates was measured using a ViewLux plate reader.

Row | Compound | Potency
1 | c1ccc2scnc2c1 | inactive
2 | Cc1occc(=O)c1O | inactive
3 | C/C=C1/CC2C=CC1C2 (stereo not given) | inactive
4 | C[Si](O[Si](C)(C)C)O[Si](C)(C)C | inactive
5 | CSCCC=O | inactive
6 | CCCCC(CC)COC(=O)CCCCC(=O)OCC(CC)CCCC (stereo not given) | inactive
7 | O=c1[nH]nnc2ccccc12 | inactive
8 | CC(=O)OCC(=O)[C@@]12N=C(C)O[C@@H]1C[C@H]1[C@@H]3CCC4=CC(=O)C=C[C@]4(C)[C@H]3[C@@H](O)C[C@@]12C | inactive
9 | C=CCNC(N)=S | inactive
10 | Cc1ccc(N(C)C)cc1 | inactive
11 | O=C(O)c1ccc2c(c1)C(=O)OC2=O | inactive
12 | CCc1ccc(CCOc2ccc(CC3SC(=O)NC3=O)cc2)nc1 (stereo not given) | inactive
13 | C=CCOC(=O)c1ccccc1C(=O)OCC=C | inactive
14 | Cc1ccc2oc(=O)ccc2c1 | inactive
15 | O=C(O)c1cc(=O)c2c(OCC(O)COc3cccc4oc(C(=O)O)cc(=O)c34)cccc2o1 | inactive
16 | ON=C1CCCCC1 | inactive
17 | CC(=O)c1ccccc1 | inactive
18 | O=C(Oc1ccccc1)c1ccccc1 | inactive
19 | CC(=O)CC(=O)Nc1ccccc1C | inactive
20 | C=C(C)C(=O)Nc1ccc(Cl)c(Cl)c1 | inactive

Row | Compound | Potency
21 | CCCCCCCCCCCCOCCO | inactive
22 | CCCCCCCCCCCCCCCO | inactive
23 | CN(C)CCOCCN(C)C | inactive
24 | Cc1cccc(O)c1 | inactive
25 | CCCCCOC(C)=O | inactive
26 | C#CCN(C)Cc1ccccc1 | inactive
27 | Cc1cnc(C(=O)NCCc2ccc(S(=O)(=O)NC(=O)NC3CCCCC3)cc2)cn1 | inactive
28 | CCCCOC(=O)COc1ccc(Cl)cc1Cl | inactive
29 | CC(O)COCC(C)O (stereo not given) | inactive
30 | CC1=CC(=O)NS(=O)(=O)O1 | inactive
31 | CCCCCCCCCC | inactive
32 | CCCCCCCCC/C=C/CC1CC(=O)OC1=O (stereo not given) | inactive
33 | c1ccc(OCCOc2ccccc2)cc1 | inactive
34 | O=C(OCCOCCOC(=O)c1ccccc1)c1ccccc1 | inactive
35 | O=C=NCCCCCCN=C=O | inactive
36 | C#C[C@]1(O)CC[C@H]2[C@@H]3CCC4=CC(=O)CC[C@@H]4[C@H]3CC[C@@]21C | inactive
37 | CCCCN(CCCC)CCCC | inactive
38 | COCCCOc1ccnc(CS(=O)c2nc3ccccc3[nH]2)c1C (stereo not given) | inactive
39 | CC(=O)Nc1ccccc1 | inactive
40 | OCCOCCN1CCN(C2=Nc3ccccc3Sc3ccccc32)CC1 | inactive
